Screening data from PubChem BioAssay.
Only some compounds are listed: those with a hit (about 2.5% of all), similar ones and a draw of the others.
VACV mCherry inh: qHTS for Stage-Specific Inhibitors of Vaccinia Orthopoxvirus: mCherry Reporter Primary qHTS. Vaccinia virus mCherry reporter infection, fluorescence. Potency, µM (highest dose often 36.5 µM), actives largely listed as inhibitors. 310,000 compounds, 0.63% hits; calls by dose curve; tested in A549 cells; further: nearly all actives have a fitted effect of over 35% in size
Marburg entry inh: qHTS for inhibitors of binding or entry into cells for Marburg Virus. Marburg virus pseudotyped entry inhibition, cell reporter. Potency, µM (series often up to 37.8 µM), hits mostly inhibitors. 300,000 compounds, 1.8% hits; calls by dose curve; tested in HEK293 cells
LASV entry inh: qHTS for Inhibitors of binding or entry into cells for Lassa Virus | Lassa virus pseudotype entry inhibition, cell reporter | Potency, µM (doses to about 37.9 µM), usual class: inhibitors | 300,000 compounds, 1.2% hits | AID 540256, 2011; calls by dose curve; tested in HEK293 cells; further: nearly all actives have a fitted effect of over 50% in size
VACV Venus inh: qHTS for Stage-Specific Inhibitors of Vaccinia Orthopoxvirus: Venus Reporter Primary qHTS; 330,000 compounds, 0.46% hits; Vaccinia virus Venus reporter expression, fluorescence; Potency, µM (highest dose often 36.5 µM), hits mostly inhibitors; AID 720580, 2013; calls by dose curve; tested in A549 cells; further: nearly all actives have a fitted effect of over 30% in size
G2M arrest HeLa: Cell cycle validation with wells to cells screening paradigm; 25 compounds, 60% hits; AID 2441, 2010; HeLa cell cycle G2/M arrest, Hoechst DNA content imaging; shares compounds with Marburg entry inh; Potency, µM, most hits filed as inhibitors
WI-38 tox: High Content Assay for Compounds that inhibit the Assembly of the Perinucleolar Compartment: WI-38 Cytotoxicity; WI-38 normal lung fibroblasts, ATPLite luminescence ATP viability, 24 h; shares compounds with Marburg entry inh; 120 tested, under 10 active; Potency, µM (doses to about 46.1 µM), most hits filed as inhibitors
PNC inh conf: High Content Assay for Compounds that inhibit the Assembly of the Perinucleolar Compartment: Confirmation of PNC Inhibition | shares compounds with Marburg entry inh | AID 2730, 2010 | PC3M PTB-GFP, PNC prevalence imaging, 16 h | 120 compounds, 50% hits | Potency, µM (top dose mostly 46.1 µM), usual class: inhibitors
PC3M caspase: High Content Assay for Compounds that inhibit the Assembly of the Perinucleolar Compartment: PC3M Caspase 3/7 Activation | activity change, positive = activation, % at 46.1 µM | PC3M-GFP caspase 3/7 activation, luminescence, 24 h | 120 tested, under 10 active | shares compounds with Marburg entry inh
A number is an active result; – = inactive; ? = inconclusive; · = no result shown. Unless noted, the call rests on the fitted dose curve; in most records, active means well fitted curve in the direction sought with a large enough effect; inconclusive means small, poorly fitted or top-dose-only effect, or another doubt; inactive means no such curve, though single readings can be large; an effect the other way counts as inactive or inconclusive.

SMILES	VACV mCherry inh	Marburg entry inh	LASV entry inh	VACV Venus inh	WI-38 tox	PNC inh conf	PC3M caspase	others
O=c1[nH]c(SCc2ccccc2Cl)nc2c1CCCC2	·	–	–	·	·	·	·
N=c1c2c(-c3ccccc3)c(-c3ccccc3)n(Cc3ccco3)c2ncn1CCCn1ccnc1	–	3.55µM	11.2µM	?	–	25.1µM	–
NC(=S)N=Nc1c(O)[nH]c2cc(F)c(F)cc12	3.2µM	–	–	2.2µM	·	·	·
CCN1C(=O)CC(CC(=O)N2CCC(c3nc4ccc(F)cc4[nH]3)CC2)(c2ccccc2C)C1=O (stereo not given)	–	·	·	–	·	·	·
CNS(=O)(=O)c1cccc(C(=O)Nc2cccc(Cl)c2)c1	–	–	–	–	–	?	–
Cc1nc2c(cnn2-c2ccccc2Cl)c(=O)n1-c1ccc(C(C)C)cc1	–	15µM	9.2µM	–	·	·	·
COc1cc(/C=C/C(=O)NC(C)(C)C)ccc1OCc1ccccc1	–	–	?	–	·	·	·
CCC1CCCCN1CCCNC(=O)c1cc2c(Cl)nc3ccc(C)cc3c2s1 (stereo not given)	–	?	?	?	·	·	·
CCN(CC)C(=S)SSC(=S)N(CC)CC	–	3.55µM	2.91µM	–	?	?	–
COc1cc2c(C#N)c(N3CCN(C)CC3)nc(N)c2c(N)n1	·	–	·	·	·	·	·
Cc1oc(-c2ccccc2Cl)nc1CSCC(=O)N1CCCC1	·	?	0.651µM	·	–	3.98µM	–
Nc1cccc[n+]1C(c1ccnc2ccccc12)[n+]1ccccc1N	–	·	·	–	·	·	·
CCOC(=O)N1CCC(N2CCCC(C(=O)c3cc(F)ccc3OC)C2)CC1 (stereo not given)	–	?	–	–	·	·	·
CC(/C=C/c1ccccc1)=N/NC(=O)c1cc([N+](=O)[O-])cc([N+](=O)[O-])c1	–	?	?	–	–	?	–
Cc1ccc(OCCn2cc(C(=S)N3CCCC3)c3ccccc32)cc1C	3.98µM	3.16µM	2.82µM	–	–	7.94µM	–
COC(=O)c1ccc2nc(NC(=O)CSCC(=O)OCC(=O)c3ccccc3)sc2c1	–	–	–	–	·	·	·
O=C(N/N=C/c1cc2c3c(c1O)CCCN3CCC2)c1ccccc1O	?	1.46µM	1.3µM	?	–	?	–
O=S(=O)(Nc1cc(Sc2cccc3cccnc23)c(O)c2ccccc12)c1ccc(F)cc1	?	6.51µM	11.2µM	–	?	?	?
CC(=O)/C(C#N)=C1\NC(=O)C(Cc2ccc(C)c(C)c2)S1 (stereo not given)	15.8µM	0.411µM	1.3µM	–	–	7.94µM	–
CCN1C(=O)c2cccc3c(S(=O)(=O)N(C(=O)c4ccncc4)c4ccc(OC)cc4)ccc1c23	–	?	?	–	–	–	–
COc1ccc(/C=N/Nc2nc3ccccc3[nH]2)cc1OC	?	?	–	–	·	·	·
Cc1ccc(N(C(=O)CCl)C(C(=O)NC2CCCCC2)c2cccnc2)cc1C (stereo not given)	?	?	7.9µM	7.1µM	·	·	·
Cc1cc(N2CCN(C)CC2)ccc1NC(=O)c1c2c(nc3ccccc13)CCN(Cc1ccccc1)C2	–	?	?	?	·	·	·
O=C(O)c1cc(NCc2cc(O)ccc2O)ccc1O	–	·	·	–	·	·	·
CC/C(=C(\c1ccccc1)c1ccc(OCCN(C)C)cc1)c1ccccc1	–	3.55µM	·	?	·	·	·	G2M arrest HeLa=?
SMILES	VACV mCherry inh	Marburg entry inh	LASV entry inh	VACV Venus inh	WI-38 tox	PNC inh conf	PC3M caspase	others
CN(C)CCN(C(=O)c1ccc(S(=O)(=O)N2CCc3ccccc32)cc1)c1nc2ccc(F)cc2s1	–	?	–	–	·	·	·
CC(=O)O[C@H]1CC[C@]2(C)C3CC[C@@]4(C)C(C[C@@H](O)[C@@H]4O)C3[C@@H](OC(C)=O)C[C@H]2C1 (stereo not given in full)	?	·	·	–	·	·	·
c1ccc2c(Nc3nc(N4CCOCC4)c4ccccc4n3)cccc2c1	?	?	?	–	·	·	·
CCCC[C@]12Cc3c(ccc4ccccc34)[C@H](O1)C1=C(O2)C(=O)c2ccccc2C1=O	·	–	·	·	·	·	·
CC1CCN(c2oc(-c3ccc(OCc4ccccc4Cl)cc3)nc2C#N)CC1	–	·	·	–	·	·	·
COc1ccc(/C=C/C(=O)OCC(=O)Nc2ccc(Cl)c(S(=O)(=O)N(C)C)c2)cc1OC	–	–	–	–	–	–	–
